From the supplement of paper PMC6555819

tested on: VDR:RXRa (NR concentration 270 nM, RXRa partner concentration 90 nM); experiment: PBM binding z-score (relative to random genomic background probes); higher = stronger binding; sequences stand for … in GC…GCGATTGACAGCGTAGAATGAAGG
Experimental: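 Protein-binding microarray (Agilent 4x180K custom design, double-stranded 60-nt probes: 5' GC cap, 34-nt variable region, 24-nt constant primer region; full probe sequence given). Purified or IVT nuclear receptor:RXRα heterodimers (3:1 NR:RXRα, mostly 270:90 nM) or homodimers were incubated for 1 h in PBS with 2% milk and no ligand, then detected with Alexa488 antibodies. Fluorescence from o1-orientation probes (~5 replicates averaged) was converted to z-scores against 500 random hg19 background probes. Variable regions are seed direct-repeat (DR0–DR5) sites, all their single-nucleotide variants and half-site ablations.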

Q: Which PBM binding z-score does the source give for CGAACTAGGTCAAGTACAGTGAATCTCCGCACGC here?
A: The PBM binding z-score was 2.02.

Q: Which PBM binding z-score does the source give for TCACCAAGGTGAGCTGAGGTCGTTGATCCAACTC here?
A: The PBM binding z-score was 3.97.

Q: For AGTAGTTGGTCAGCTGAGGTCACACACAATTCGG, which PBM binding z-score is on record?
A: Its PBM binding z-score is 4.43.

Q: How did the PBM binding z-score turn out when CCGACTGGGGCCTAAGGTTACCATAAGCCAGCCC was run?
A: Its PBM binding z-score is -0.158.

Q: How did the PBM binding z-score turn out when GCATATAGGTAATACGAGGTGAAAGTCCGATTGT was run?
A: Its PBM binding z-score is 0.598.

Q: For ATCTCTAGGTAAGACTCACTTCAGTGAAGAACGC, which PBM binding z-score is on record?
A: Its PBM binding z-score is 0.175.

Q: For ACTATTAGTTGAGACGATGGCAACCGATAGGTTG, which PBM binding z-score is on record?
A: The PBM binding z-score was -0.293.

Q: Which PBM binding z-score does the source give for ATATGTAGGTTACATCCGGGTCAGTCAGGCTATG here?
A: Its PBM binding z-score is 2.62.

Q: Which PBM binding z-score does the source give for CGTCAAAGTTCAACGTAACGTAACAGAAAGCAGC here?
A: The PBM binding z-score was 3.97.

Q: For CCGACTGGGACAAGGTTACCATAACGCACAGCCA, which PBM binding z-score is on record?
A: Its PBM binding z-score is 0.2.

Q: For ATATGTAAGTTATCGGGTCATTCAGTTTGCGCAT, which PBM binding z-score is on record?
A: Its PBM binding z-score is 4.93.

Q: How did the PBM binding z-score turn out when TCATATAGGTAAAGCTGAAAGTCGAACGATATGA was run?
A: Its PBM binding z-score is 0.186.

Q: With GCCTATAGGTAATACAAGGTGAAAGTCCGATTGT as the sequence, how does the PBM binding z-score read?
A: Its PBM binding z-score is 0.256.

Q: With TCTTCTAGATCAACAGGAGGTTAAGAAAGATCGA as the sequence, how does the PBM binding z-score read?
A: The PBM binding z-score was 0.728.

Q: How did the PBM binding z-score turn out when CCGACTCGGGCAGAAAGGTTACCATACCATCCGG was run?
A: The PBM binding z-score was 0.699.

Q: For ACGGACAGGTGAGTGAAGGTAACTCAGCTGGACG, which PBM binding z-score is on record?
A: Its PBM binding z-score is -0.381.

Q: For CCTTACGGGTCACTCCCGGTTATAGCATCGGAGT, which PBM binding z-score is on record?
A: Its PBM binding z-score is 3.03.

Q: Which PBM binding z-score does the source give for TCTATTACTTGATTAGGGCAACCGAAACAGCGGA here?
A: The PBM binding z-score was 0.676.

Q: With TATACAGTGTCAAAGGCCAGAGTACGAATGTCGA as the sequence, how does the PBM binding z-score read?
A: Its PBM binding z-score is 0.815.

Q: How did the PBM binding z-score turn out when CAAACTAGGTCAAGCGGTCAAAGTCCGCTTCCCG was run?
A: Its PBM binding z-score is 2.99.

Q: CGAACTGGGTCATCCAGGACAGTGAATACATTGA was tested. Which PBM binding z-score did it give?
A: Its PBM binding z-score is 4.54.

Q: Which PBM binding z-score does the source give for CCCAGTTGGTCAGGAGGTCACACACCGGATATGA here?
A: Its PBM binding z-score is 3.96.

Q: With AGAACGAGGGCACGCAGAGTTGATAGCAGAGTAG as the sequence, how does the PBM binding z-score read?
A: The PBM binding z-score was 2.02.

Q: How did the PBM binding z-score turn out when GTAGCAAGGTGAATAGGTCGTTGATGAGTAGGCG was run?
A: The PBM binding z-score was 0.451.

Q: Which PBM binding z-score does the source give for ATCTCTAGGTAACAAGTTCAGTGACAGAGAGGAC here?
A: The PBM binding z-score was 1.97.

Q: CAAACTAGGTCAAGCTCAAAGTCGGTTTGTGCCA was tested. Which PBM binding z-score did it give?
A: The PBM binding z-score was 1.7.

Q: For CAAACTAGGTCACCGGAAGGTCAAGGTCCGCATG, which PBM binding z-score is on record?
A: Its PBM binding z-score is 5.58.

Q: For CGGCAAAGTTCAACTAAGGTAACGTAAAGCACGC, which PBM binding z-score is on record?
A: Its PBM binding z-score is 4.67.

Q: Which PBM binding z-score does the source give for CCTAGCAGGCCAATCTGGGGCACTCAAGGCTTGA here?
A: The PBM binding z-score was -0.786.

Q: Which PBM binding z-score does the source give for CCTAGCACGCCAATCTGGGTCACTCAAGGCTTGA here?
A: The PBM binding z-score was 0.379.

Q: Which PBM binding z-score does the source give for ACTAGCAGGCCAAGTTCGGGTCACTCAAACAAAG here?
A: The PBM binding z-score was 2.43.

Q: With CGAACTAGGTGAAGGACAGTGAATCTCCGCACGC as the sequence, how does the PBM binding z-score read?
A: Its PBM binding z-score is -0.403.

Q: For TAGCCTAGGTCAGATCGGGCCAGTATGCGCTATA, which PBM binding z-score is on record?
A: Its PBM binding z-score is 0.446.

Q: Which PBM binding z-score does the source give for ATCACTAGGTAAGACTCAGTTCAGTGAAGAACGC here?
A: The PBM binding z-score was 0.53.

Q: For ACTATTAGTTGACTTACGGCAACCGATACGACGC, which PBM binding z-score is on record?
A: The PBM binding z-score was 0.0942.

Q: With CAAACTAGGTCAAAGGTCCAAGTCGAGCCAACCA as the sequence, how does the PBM binding z-score read?
A: Its PBM binding z-score is 3.41.

Q: TAGCCTATGTCATGGGCCAGTATACCACGCGAAC was tested. Which PBM binding z-score did it give?
A: The PBM binding z-score was -0.365.

Q: CATCCTAGGTCAGGGCCAGTATAGGAGGAACGTT was tested. Which PBM binding z-score did it give?
A: Its PBM binding z-score is 0.731.

Q: TCTAGGAGGCCAGAGGGTCACTCAAGAGGTACGG was tested. Which PBM binding z-score did it give?
A: The PBM binding z-score was 1.68.

Q: CTACCAAGGTGAATAAGGTCGTTGATTACTATTC was tested. Which PBM binding z-score did it give?
A: The PBM binding z-score was 5.52.
